Among the data in PubChem BioAssay (NCATS) are Potency values, retold here.

In this assay the target is ATP-dependent 6-phosphofructokinase (Trypanosoma brucei brucei) (UniProt O15648). Kind of assay: qHTS Assay to Find Inhibitors of T. brucei phosphofructokinase: hit validation (AID 492961).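 Note: luminescence reports ADP formed as PFK phosphorylates fructose-6-phosphate with ATP; series mostly up to about 51 µM.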 Summed up: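 PFK 1.25 nM, F6P 0.5 mM, ATP 0.1 mM, MgCl2 5 mM, 0.1 M TEA pH 8.0, Tween20 0.01%, BSA 0.1%; 45 min RT. ADP-Glo two-step detection, luminescence. qHTS titration; curve fitting with curve-class categorization.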
For orientation: In qHTS, concentration-response curves come from the screen itself.

SMILES strings stand for the structures. Records with an inconclusive call do not appear. A call without a number means that no potency is given here. Calls of active or inactive are those of the source. Calls come from the whole dose curve; as a rule, active = well fitted inhibition curve with a large enough effect; inconclusive = small, poorly fitted or top-dose-only effect, or effect the other way; inactive = flat fitted curve, though single readings scatter.

ATP-dependent 6-phosphofructokinase (Trypanosoma brucei brucei), sequence (O15648 whole entry, looked up): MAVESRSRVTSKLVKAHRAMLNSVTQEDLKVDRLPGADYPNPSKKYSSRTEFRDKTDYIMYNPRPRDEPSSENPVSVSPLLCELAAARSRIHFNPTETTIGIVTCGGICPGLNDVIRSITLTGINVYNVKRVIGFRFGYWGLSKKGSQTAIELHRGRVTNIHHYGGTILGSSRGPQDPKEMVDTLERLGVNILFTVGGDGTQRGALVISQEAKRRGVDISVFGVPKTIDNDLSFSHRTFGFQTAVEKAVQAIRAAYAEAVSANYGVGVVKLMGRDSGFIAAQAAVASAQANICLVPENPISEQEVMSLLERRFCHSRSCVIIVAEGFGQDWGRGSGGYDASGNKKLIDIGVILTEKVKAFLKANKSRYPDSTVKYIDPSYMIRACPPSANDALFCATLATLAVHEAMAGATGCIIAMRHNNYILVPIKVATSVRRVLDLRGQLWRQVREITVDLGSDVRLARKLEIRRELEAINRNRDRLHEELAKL

For `CC(C)Nc1cccnc1N1CCN(C(=O)c2cc3cc(NS(C)(=O)=O)ccc3[nH]2)CC1`, the Potency entry was “inactive”.
As to `CCC(C(=O)OCCOCCN(CC)CC)c1ccccc1` (stereo not drawn), the Potency result is “inactive”.
For `O=C(Nc1ncc([N+](=O)[O-])s1)c1cccs1`, the Potency entry was “inactive”.
Consider `CC1(COc2ccc(CC3SC(=O)NC3=O)cc2)CCCCC1` (stereo not drawn), for which the Potency entry was “inactive”.
Turning to `O=C(O)C(Cc1cc(I)c(O)c(I)c1)c1ccccc1` (stereo not drawn), the Potency entry was “inactive”.
Under `Nc1nc(N)c(-c2ccccc2)s1` stands “inactive”.
For the molecule `CC(C)Cc1ccc(CC(=O)O)cc1`, the Potency result is “inactive”.
Regarding `CC(=O)Nc1ccc(OCC(O)CNC(C)C)cc1` (stereo not drawn), the Potency entry was “inactive”.
Under `Cc1ccc(S(=O)(=O)NC(=O)NC2CCCC2)cc1` stands “inactive”; under `O=C(CCN1CCN2CCCC2C1)N1c2ccccc2Sc2ccc(Cl)cc21` (stereo not drawn), “inactive”.
Under `CCCCCN=C(N)N/N=C/c1c[nH]c2ccc(OC)cc12` stands “inactive”.
For `O=C(NCCc1c[nH]c2ccccc12)c1cccnc1` the value was “inactive”.
As to `N#CCC(=O)NN`, the Potency entry was “inactive”.
